Only some compounds are listed: those with a hit (about 9.5% of all), similar ones and a draw of the others.
NS1 function inh: blocks influenza NS1 protein function; 270,000 tested, 0.4% active; AID 2326; Potency, µM (titrated, usually from 46.1 µM), without a hit: at the highest dose activity, positive = more growth; calls by dose curve; note: actives are rising curves; nearly all actives have a fitted effect of over 50% in size
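S. cerevisiae expressing influenza A NS1, grown in glucose, washed, then diluted 1:100 into pH 6.0 -URA galactose medium with 23 nl compound. Growth recovery read as OD600; NS1-free strain serves as control.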
SARS PLP yeast: SARS-CoV PLP inhibition in yeast. S. cerevisiae expressing SARS-CoV PLpro, growth rescue. Potency, µM (titrated, usually from 32.9 µM), inactives show at the top dose activity, positive = growth rescue, actives largely listed as activators. 330,000 tested, 0.19% active; calls by dose curve; note: 0% is about no effect; nearly all actives have a fitted effect of over 55% in size
Pf growth 48h: P. falciparum growth inhibition at 48 hours (one generation). P. falciparum luciferase growth in erythrocytes, 48 h. Potency, µM (highest dose often 28.7 µM), for inactives: top-dose activity change, negative = inhibition, hits mostly inhibitors. 310,000 tested, 5.9% active; note: % is set by controls: 0 for no effect and ±100 for the full control effect
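Parasite viability was followed by luminescence of a genomically integrated firefly luciferase. Cultures held 0.1% parasitemia at 2% hematocrit (final), incubated under 5% CO2 at 37 C.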
Pf growth 96h: P. falciparum growth inhibition at 96 hour, primary screen for plastid delayed-death inhibitors | P. falciparum luciferase reporter growth, 96 h | AID 504834 | 320,000 tested, 6.9% active | Potency, µM (highest dose often 28.7 µM), for the others: at the highest dose activity change, negative = inhibition, most hits filed as inhibitors; note: % is set by controls: 0 for no effect and ±100 for the full control effect
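Delayed-death screen, second-generation endpoint: infected erythrocytes, 2% hematocrit, 0.05% parasitemia final; 96 hours at 37 C, 5% CO2; luciferase detection reagent; luminescence decrease equals reduced growth.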
RE007 growth inh: less growth of the S. pombe RE007 Vpr strain | 360,000 tested, 0.21% active | Potency, µM (series often up to 92.2 µM), for inactives: top-dose activity change, negative = less growth, actives largely listed as inhibitors | S. pombe RE007 Vpr strain, BacTiter-Glo ATP luminescence, 24 h; active = well fitted falling curve with a large enough effect; inconclusive = small, poorly fitted or top-dose-only effect; inactive = no such curve, though single readings can be large or run the other way; note: % is set by controls: 0 for no effect and ±100 for the full control effect; nearly all actives have a fitted effect of over 50% in size
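Fission yeast RE007 carrying one integrated HIV-1 vpr copy, seeded at OD 0.01 in PMG+AL medium with 23 nL pinned compound. Grown 24 h at 30 degrees; viability read by BacTiter-Glo luminescence after 5 min.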
* = called active by the depositor; ? = inconclusive; . = no result given; [ ] = remark or other dose. Unless noted, calls come from the whole dose curve; as a rule, active = well fitted inhibition curve with a large enough effect; inconclusive = small, poorly fitted or top-dose-only effect, or another doubt; inactive = no such curve, though single readings can be large or run the other way. Potency is the fitted concentration of half-maximal effect.

SMILES | NS1 function inh | SARS PLP yeast | Pf growth 48h | Pf growth 96h | RE007 growth inh
CCOC(=O)C1=C(C)NC(SCC(N)=O)=C(C#N)C1c1cccs1 (stereo not drawn) | 12% | -3% | ? | -11% | 14%
CSCCCc1cn([C@@H](CO)C(=O)NCCCCCCCCCCC(=O)N2CCNCC2)nn1 | . | 3% | 15µM* | -77% | 0%
COC(=O)NCC12CC3CC(C1)CC(CNC(=O)OC)(C3)C2 | 6% | 6% | ? | ? | 23%
C/C=C\C(=O)Nc1cccc(C2=NOC3(C2)C[C@@H](C(N)=O)N(C(=O)COc2ccc(Cl)cc2)C3)c1 (stereo partly drawn) | -12% | -1% | ? | ? | -23%
CCn1cnc2sc(C(=O)Oc3cccc(C)c3)c(C)c2c1=O | . | -9% | 146% | ? | 4%
C[C@H](CO)N1C[C@H](C)[C@@H](CN(C)C(=O)NC2CCCCC2)Oc2ccc(NC(=O)Nc3ccccc3)cc2C1=O | . | 0% | . | . | -14%
CCCC(=O)C1=C(O)C(C(=O)OC)C(C)(C)CC1=NC(C)(C)C (stereo not drawn) | 5% | 8% | ? | . | 0%
CCOC(=O)N1CCN(C(=O)c2c[nH]c3ccc(S(=O)(=O)N(C)c4ccc(F)cc4)cc3c2=O)CC1 | -22% | 1% | -20% | ? | 15%
CC(=O)c1cccc(NC(=O)Cn2cnc(S(=O)(=O)N3CCc4ccccc43)c2)c1 | 5% | 7% | -4% | ? | 10%
O=C(CSc1cccc[n+]1[O-])c1ccccc1Br | . | -11% | -5% | ? | 22µM*
COC(=O)c1cc(-c2ccc(C)o2)nc2ccccc12 | -43% | -43% | 19% | 24% | 11µM*
C=CCNC(=S)NCc1cccnc1 | 8% | 5% | 13% | 51% | 7%
COC(=O)[C@@H](Cc1c[nH]c2ccccc12)NC(=O)CCC(=O)c1ccc(F)cc1 | -6% | -1% | ? | ? | 23%
COc1ccc(-c2csc3ncnc(N4CCN(c5ccccc5Cl)CC4)c23)cc1 | 0% | -4% | ? | ? | -4%
COc1ccc(-c2csc3ncnc(N4CCN(S(=O)(=O)c5ccc(C)cc5)CC4)c23)cc1 | . | 1% | 12µM* | ? | 7%
O=C(OCCCN=C1NS(=O)(=O)c2ccccc21)c1ccc([N+](=O)[O-])cc1 | 1% | -1% | 46% | 46% | -16%
COc1ccc(OCC(=O)N2CCCC(Nc3ccc(C)c(C)c3)C2)cc1 (stereo not drawn) | . | . | . | . | 20%
COc1ccc(CCNC(=O)[C@H](C)N2C(=O)N3CCc4c([nH]c5ccccc45)[C@@]3(C)C2=O)cc1OC | -12% | ? | ? | -5% | 7%
CCOC(=O)C1CCN(c2nc(-c3ccccc3)nc3c2oc2ccccc23)CC1 | -66% | -5% | ? | . | -5%
CCOC(=O)c1c(C)n(S(=O)(=O)c2ccc(C)cc2)c2ccc(O)c(C(=O)O)c12 | ? | 7% | -11% | 0% | -3%
O=C(/C=C/c1ccccc1)NCc1cccnc1 | 0% | 0% | 14% | 231% | 5%
Cc1ccc(OCC(=O)Oc2c(C)cccc2C)cc1 | -13% | 11% | 7% | 0.33µM* | -20%
CCCCC[C@@H](C)N1C[C@@H](COCc2ccccc2)Oc2cc(N3CC[C@@H](N(C)C)C3)ccc2S1(=O)=O | . | . | . | . | -20%
COc1cccc(CNCc2ccco2)c1O | ? | 12% | 0% | 12µM* | 7%
Cc1cccc(-c2nc(C#N)c(N3CCCCC3)o2)c1 | -3% | 1% | 98% | 72% | -7%
SMILES | NS1 function inh | SARS PLP yeast | Pf growth 48h | Pf growth 96h | RE007 growth inh
O=C(CN1C(=O)NC(c2ccccc2)(c2ccccc2)C1=O)c1c[nH]c2ccccc12 | ? | -1% | 12µM* | -10% | .
COc1ccc(CC(=O)Nc2nc3ccc(F)cc3s2)cc1S(=O)(=O)N1CCOCC1 | 1% | -2% | ? | 6.6µM* | 15%
CCCc1nnc(NC(=O)CCC(=O)N2CCN(CCOc3ccc(C)cc3)CC2)s1 | -9% | 2% | 10µM* | ? | 12%
COc1ccc(-n2nc(C(=O)c3cccs3)cc(-c3nc4ccccc4[nH]3)c2=N)cc1 | 8% | -9% | 3.3µM* | ? | 11%
CCc1ccc(CN2CCC(Oc3ccc(C(=O)N4CCCC4)cc3)CC2)cc1 | -4% | 7% | 9.3µM* | ? | -10%
Oc1cc(Cc2ccccc2)cnc1CN1CCCCC1 | -8% | -1% | 0.93µM* | -25% | -8%
Cc1ccc(C)c(S(=O)(=O)NCc2ccc(C(=O)N3CCCCCC3)cc2)c1 | -19% | 7% | ? | 7.4µM* | 19%
O=C(NCc1nnnn1-c1ccc(F)c(F)c1)C(=O)c1c[nH]c2ccccc12 | . | 2% | -14% | ? | 1%
Cc1cc(C)c2c(N=NN3CCOCC3)[nH]nc2n1 | -29% | -72% | 7% | 4.7µM* | 43%
CCN(CC)c1ccc(N=Cc2c(O)n(Cc3ccco3)c(=O)[nH]c2=O)cc1 | 1% | 0% | 12µM* | ? | 10%
COc1ccc(CNC(=O)Cc2cccs2)cc1 | 6% | -2% | 60% | ? | 3%
CC(=O)Nc1ccc(OCC(O)Cn2cnc3ccccc32)cc1 (stereo not drawn) | -7% | 8% | 24% | 7.4µM* | -1%
COc1ccc(C2C(C(=O)N3CCN(c4ccccn4)CC3)CC(=O)N2c2ccc(OC)cc2)cc1 (stereo not drawn) | -20% | 30% | 4.7µM* | 10% | -4%
CC(C)CC(NC(=O)c1cccs1)c1nnc(SCc2ccc(Cl)c(Cl)c2)n1C (stereo not drawn) | 10% | -19% | 12µM* | ? | 12%
O=C(Oc1ccc(Cl)c2cccnc12)c1cccnc1 | -44% | 0% | ? | ? | ?
C[C@@H]1CN([C@H](C)CO)C(=O)c2cc(C#Cc3ccccc3F)cnc2O[C@@H]1CN(C)S(=O)(=O)c1ccccc1F | . | . | . | . | -8%
CC[C@]12c3[nH]c4cc(-c5ccco5)ccc4c3CCN1C(=O)[C@@H](CC(=O)NCc1cccc(C(F)(F)F)c1)C[C@@H]2C(=O)N1CCN(C(=O)c2ccco2)CC1 | . | 5% | . | . | 5%
O=C1C2C3CCC(CC3)C2C(=O)N1c1ccccc1 (stereo not drawn) | 5% | 4% | -18% | 1% | 1%
CCn1cc([N+](=O)[O-])nc1C | -9% | 14% | -2% | 16% | 5%
